Reference: PubChem BioAssay (NCI)
About 79,000 compounds went through this panel and 15% of them were active in at least one assay; those are over-represented in the sample as a whole. Unmarked numbers belong to inactive results. Active and inactive are the calls of the source. No stated cut-off is given here; in the data, active means growth inhibition above about 70%; inactive means the rest.

How the values were obtained:
[1] = NCI Yeast Anticancer Drug Screen. Data for the rad50 strain (AID 155);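 further: 0% = growth of vehicle-only cultures of the same strain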; details: S. cerevisiae rad50 strain growth inhibition, active compounds read high
How it was run: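 A DNA repair-deficient yeast mutant serves as the test organism; compound-induced growth inhibition is calculated against vehicle-treated cells.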

[2] = NCI Yeast Anticancer Drug Screen. Data for the mec2-1 strain (AID 157); details: S. cerevisiae mec2-1 strain, active compounds read high
How it was run: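 Each compound was tested on mec2-1 yeast, a strain altered in DNA damage repair or cell cycle control. Growth inhibition is reported relative to vehicle.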

[3] = NCI Yeast Anticancer Drug Screen. Data for the sgs1 mgt1 strain (AID 161);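 further: 0% = growth of cultures given vehicle only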; details: S. cerevisiae sgs1 mgt1 strain, active compounds read high
How it was run: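 Inhibition of yeast growth, normalised to vehicle-treated controls, is reported for a strain bearing genetic alterations in DNA damage repair.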

[4] = NCI Yeast Anticancer Drug Screen. Data for the cln2 rad14 strain (AID 165);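 further: 0% = growth equal to vehicle treated cultures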; details: S. cerevisiae cln2 rad14 strain, active compounds read high
How it was run: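 Test compounds were added to cln2 rad14 yeast cultures; inhibition of growth was then determined by comparison with vehicle treatment.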

[5] = NCI Yeast Anticancer Drug Screen. Data for the bub3 strain (AID 167); details: S. cerevisiae bub3 mutant strain, active compounds read high
How it was run: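 Inhibition values come from growth of compound-treated mutant yeast normalised to vehicle-treated controls.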

[6] = NCI Yeast Anticancer Drug Screen. Data for the mlh1 rad18 strain (AID 175); details: S. cerevisiae mlh1 rad18 strain growth inhibition, active compounds read high
How it was run: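 Inhibition values reflect reduced growth of mutant yeast versus vehicle-treated controls following compound exposure; the mutations affect DNA damage repair.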

[7] = at 5.0 µM (retest, dose inferred, filed as 0.5)
[8] = at 50.0 µM (retest, dose inferred, filed as 5.0)

Structure (SMILES) | growth inhibition [1, 7] [%] | growth inhibition [1, 8] | growth inhibition ([1]; at 50.0 µM) | growth inhibition [2, 7] [%] | growth inhibition [2, 8] | growth inhibition ([2]; at 50.0 µM) | growth inhibition [3, 7] [%] | growth inhibition [3, 8] | growth inhibition ([3]; at 50.0 µM) | growth inhibition [4, 7] [%] | growth inhibition [4, 8] | growth inhibition ([4]; at 50.0 µM) | growth inhibition [5, 7] [%] | growth inhibition [5, 8] | growth inhibition ([5]; at 50.0 µM) | growth inhibition [6, 7] [%] | growth inhibition [6, 8] | growth inhibition ([6]; at 50.0 µM)
C[C@]12CCC3[C@@H](CC[C@@H]4c5nonc5CC[C@]34C)C1CCC(=O)N2 (stereo not given in full) | 10 | 24% | 50.1% | 5 | 17% | -4.95% | 11 | 27% | 51.5% | 7 | 13% | -3.6% | 6 | 48% | 31.9% | 16 | 21% | 25.4%
O=C1C=CC(=O)c2c(O)c(N3CCN(CCO)CC3)c(Cl)c(O)c21 | 37 | 95% (active) | 84.7% (active) | 33 | 99% (active) | 89.8% (active) | 48 | 99% (active) | 90.7% (active) | 26 | 82% (active) | 86.8% (active) | 47 | 98% (active) | 88.5% (active) | 41 | 98% (active) | 88.8% (active)
Cc1ccc(C)c(N2C(=O)C(=O)C(c3nc4ccccc4o3)C(=O)C2=O)c1 | 38 | 98% (active) | 99% (active) | 18 | 99% (active) | 99.3% (active) | 30 | 98% (active) | 96.3% (active) | 30 | 99% (active) | 99% (active) | 13 | 98% (active) | 99.3% (active) | 15 | 98% (active) | 98.8% (active)
CC(CN(CC(=O)O)CC(=O)O)N(CC(=O)O)CC(=O)O.[Cl][Pd][Cl] (stereo not given) | 27 | 89% (active) | 88.3% (active) | 7 | 87% (active) | 91.5% (active) | 40 | 92% (active) | 82% (active) | 14 | 81% (active) | 57.2% | 22 | 91% (active) | 86.4% (active) | 30 | 83% (active) | 90.7% (active)
CC(=O)c1c(C)n(C)c2c1nnc1ccccc12 | 53 | 81% (active) | 92.3% (active) | 17 | 50% | 36.9% | 6 | -2% | 22% | 9 | 31% | 59.4% | 11 | 48% | 27.1% | 19 | 56% | 68.4%
